From PubChem BioAssay (EPA / NIEHS)
“And” between values parts separate entries of the source, which are not always exact repeats. Equal entries are not always repeated. A structure can be active in one record and inactive in another. The source made the active and inactive calls. The calls were made as follows: active = hit-call score of the fitted dose curve at least 0.9, where 1 is the maximum; inactive = score below 0.9.

The compounds below were run on Plasminogen Activator Inhibitor-1 (PAI1), SERPINE1 (gene 5054) (assay: BSK_BF4T_PAI1: BioMAP Diversity Plus: BF4T Assay for Plasminogen Activator Inhibitor-1 (PAI1) Biomarker Activity (AID 2284273)). Conditions: primary human bronchial epithelial cells with fibroblasts.
Method: BSK_BF4T is a cell-based, multiplexed-readout assay that uses bronchial epithelial cells and dermal fibroblasts, a human vascular primary cell, with measurements taken at 24 hours after chemical dosing in a microplate: 96-well plate.BSK_BF4T_PAI1 is an assay component measured in the BSK_BF4T assay. It measures PAI-1 antibody related to regulation of gene expression using ELISA technology.Data from the assay component BSK_BF4T_PAI1 was analyzed at the endpoint, BSK_BF4T_PAI1, in the positive analysis fitting direction relative to DMSO as the negative control and baseline of activity. Using a type of binding reporter, gain or loss-of-signal activity can be used to understand protein changes. To generalize the intended target to other relatable targets, this assay endpoint is annotated to the 'cytokine' intended target family, where the subfamily is 'plasmogen activator inhibitor'.
The levels of cell surface (or secreted, indicated by the prefix "s") biomarker endpoints were measured by ELISA. Overt cytotoxicity to cells in confluent adherent cultures (all systems other than the BT system) was assessed by measuring total protein levels using sulforhodamine B (SRB) staining in parallel cultures at the time of biomarker measurements, indicated as SRB endpoints. For proliferation assays for adherent cell types, individual cell types are cultured at sub-confluence and relative cell numbers quantified by SRB staining at time points optimized for each system (48 h: 3C and CASM3C systems; 72 h: BT and HDF3CGF systems; 96 h: SAg system). SRB was performed by staining cells with 0.1% SRB after fixation with 10% TCA and reading wells at 560 nm.Viability and proliferation of PBMC (T cells) was quantified by Alamar Blue reduction for the SAg and BT systems. For PBMC viability (referred to as PBMC Cytotoxicity within the assay endpoint names), cells were plated (75,000/well in a 96-well plate) and then chemical samples added for 1 h before addition of activators, SEB and TSST-1 (20 ng/mL final concentration each). Cells were incubated for 90 h. Then, Alamar Blue (20 uL/well) (Invitrogen, Cat DAL1100) was added for 6 h, and the plates were read with a fluorescence microplate reader at 546/580 nm (excitation/emission). For PBMC proliferation, cells were plated and activated as above but incubated for only 16 h prior to addition of Alamar Blue. Plates were read after 6 h.
In the case of `FC1CC(F)(F)C(F)(F)C1(F)F` (stereo not given), the outcome is reported as “inactive”. With `C=CC(F)(F)C(F)(F)C(F)(F)C(F)(F)C(F)(F)C(F)(F)C(F)(F)C(F)(F)C=C` the outcome was “inactive”. `FC(F)(F)C(F)(F)C(F)(F)C(F)(F)C(F)(F)C(F)(F)CCS` was tested, and the outcome was “inactive”. In the case of `FC(F)(I)C(F)(F)C(F)(F)C(F)(F)I`, the AC50 is reported as 45.8 µM (active) and 47.3 µM (active) and the outcome is reported as “inactive”. For `OCC(F)(F)C(F)(F)C(F)(F)C(F)F`, the outcome was “inactive”. For `O=C(O)C(F)(F)C(F)(F)C(F)(F)C(F)(F)C(F)(F)C(F)(F)C(F)(F)C(F)(F)C(F)(F)C(F)F`, the AC50 was 39.7 µM (active) and 30 µM (active). For `O=C(O)C(F)(F)C(F)(F)C(F)(F)C(F)(F)C(F)(F)C(F)(F)C(F)(F)C(F)(F)C(F)(F)C(F)(F)C(F)(F)C(F)(F)F`, the outcome was “inactive”. With `C=CC(=O)OCC(F)(F)C(F)(F)C(F)(F)C(F)(F)C(F)(F)C(F)(F)C(F)(F)F` the outcome was “inactive”. With `N=C(N)C(F)(F)C(F)(F)C(F)(F)C(F)(F)C(F)(F)C(F)(F)C(F)(F)F` the outcome was “inactive”. For `CCO[Si](CCC(F)(F)C(F)(F)C(F)(F)C(F)(F)C(F)(F)C(F)(F)F)(OCC)OCC`, the outcome was “inactive”. With `O=S(=O)(OCC(F)F)C(F)(F)F` the outcome was “inactive”. With `O=C(O)C(F)(OC(F)(F)C(F)(OC(F)(F)C(F)(OC(F)(F)C(F)(F)C(F)(F)F)C(F)(F)F)C(F)(F)F)C(F)(F)F` (stereo not given) the outcome was “inactive”. With `COC(=O)CCC(F)(F)C(F)(F)C(F)(F)C(F)(F)F` the outcome was “inactive”. With `O=C(O)C(F)(F)C(F)(F)OC(F)(F)F` the outcome was “inactive”. With `O=P(O)(O)OCCC(F)(F)C(F)(F)C(F)(F)C(F)(F)C(F)(F)C(F)(F)F` the outcome was “inactive”. With `O=C(O)C(F)(F)C(F)(F)C(F)F` the outcome was “inactive”. With `FC(F)(F)C(F)(F)C(F)(F)C(F)(F)C(F)(F)C(F)(F)C(F)(F)I` the outcome was “inactive”. With `O=C(O)C(F)(F)C(F)(F)C(F)(F)C(F)(F)F` the outcome was “inactive”. For `O=C(O)C(F)(F)C(F)(F)C(F)(F)C(F)(F)C(F)(F)C(F)(F)C(F)(F)C(F)(F)C(F)(F)C(F)(F)C(F)(F)C(F)(F)C(F)(F)F`, the outcome was “inactive”. For `FC(F)(F)C(F)(F)C(F)(F)C(F)(F)C(F)(F)C(F)(F)C(F)(F)C(F)(F)F`, the outcome was “inactive”. For `O=S(=O)(OCCOC(F)(F)F)C(F)(F)F`, the outcome was “inactive”. With `FC(F)(F)C(F)(F)C(F)(F)CI` the outcome was “inactive”. In the case of `O=C(O)C(F)(F)C(F)(F)C(F)(F)F`, the outcome is reported as “inactive”. For `CCCCCCCCC(F)(F)C(F)(F)C(F)(F)C(F)(F)C(F)(F)C(F)(F)F`, the outcome was “inactive”. For `OCCCC(F)(F)C(F)(F)C(F)(F)F`, the outcome was “inactive”. With `FC(F)(F)C(F)(F)C(F)(F)C(F)(F)C(F)(F)C(F)(F)C(F)(F)Br` the outcome was “inactive”. For `FC(F)(F)C(F)(F)C(F)(F)C(F)(F)C(F)(F)C(F)(F)CC1CO1` (stereo not given), the outcome was “inactive”. With `O=C(O)C(F)(OC(F)(F)C(F)(OC(F)(F)C(F)(F)C(F)(F)F)C(F)(F)F)C(F)(F)F` (stereo not given) the outcome was “inactive”. `C=C(C)C(=O)OCC(F)(F)C(F)(F)C(F)(F)F` was tested, and the outcome was “inactive”. `FC(F)(F)C(F)(F)C(F)(F)C(F)(F)CCI` was tested, and the outcome was “inactive”. `O=C(CC(=O)C(F)(F)C(F)(F)F)C(F)(F)F` was tested, and the outcome was “inactive”. `FC(F)(Br)C(F)(F)C(F)(F)C(F)(F)C(F)(F)C(F)(F)Br` was tested, and the outcome was “inactive”. With `C=CC(=O)OCC(F)(F)C(F)(F)C(F)(F)C(F)(F)COC(=O)C=C` the outcome was “inactive”. In the case of `FC(F)(F)C(F)(F)C(F)(F)C(F)(F)C(F)(F)C(F)(F)C(F)(F)C(F)(F)CCS`, the outcome is reported as “inactive”. For `O=C(O)C(F)(F)C(F)(F)C(F)(F)C(F)(F)C(F)(F)C(F)(F)C(F)(F)C(F)(F)Cl`, the AC50 was 44.8 µM (active) and 42.7 µM (active). With `OCCCC(F)(F)C(F)(F)C(F)(F)C(F)(F)C(F)(F)C(F)(F)C(F)(F)F` the AC50 was 47.5 µM (active) and 39.4 µM (active). `OCC(F)(F)C(F)(F)C(F)(F)C(F)(F)C(F)(F)C(F)(F)F` was tested, and the outcome was “inactive”. For `OCC(F)(F)C(F)(F)C(F)(F)C(F)(F)C(F)(F)C(F)F`, the outcome was “inactive”. `FC(F)(F)C(F)(F)C(F)(F)N(C(F)(F)C(F)(F)C(F)(F)F)C(F)(F)C(F)(F)C(F)(F)F` was tested, and the outcome was “inactive”.
